An excerpt weighted towards active compounds, which were near 8.1% of everything screened.
MCF10A rerep = induces DNA re-replication in MCF 10a normal breast cells | MCF 10A DNA re-replication, Hoechst nuclear intensity, 48 h | Potency, µM (series often up to 46.1 µM), without a hit: at the top dose activity, positive = re-replication, usual class: activators | hit rate 2.9% among 350,000; further: % of control where 0% means no effect; nearly all actives have a fitted effect of over 50% in size
KB-3-1 cytotox = kills parental KB-3-1 adenocarcinoma cells; hit rate 1.4% among 400,000; KB-3-1 viability, CellTiter-Glo ATP luminescence, 72 h; Potency, µM (top dose mostly 46.1 µM), hits mostly cytotoxic; further: on the % scale 0 is the no-effect control and ±100 the full control effect; nearly all actives have a fitted effect of over 60% in size
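Luminescent ATP read-out (CellTiter-Glo) measures survival of drug-naive KB-3-1 cells after 72 h compound exposure at 37 °C. Titration series was screened from lowest to highest concentration, with DMSO vehicle plates as background controls.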
KB-V1 MDR tox = KB-V1 MDR subline cytotoxicity; Potency, µM (top dose mostly 46.1 µM), most hits filed as cytotoxic; KB-V1 MDR cells viability, CellTiter-Glo, 72 h; AID 1347076; hit rate 3.4% among 400,000; further: on the % scale 0 is the no-effect control and ±100 the full control effect; nearly all actives have a fitted effect of over 60% in size
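qHTS viability screen in drug-selected KB-V1 MDR cells: 72 h compound treatment at 37 degrees C, ATP luminescence end point.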
ELG1 repair inh = ELG1-dependent DNA repair inhibition; AID 504467; Potency, µM (titrated, usually from 46.1 µM), inactives show at the highest dose activity change, negative = inhibition, hits mostly inhibitors; HEK293T ELG1-luciferase reporter, luminescence, 16 h; DNA damage induced by 5-fluorouridine; hit rate 2.3% among 330,000; further: on the % scale 0 is the no-effect control and ±100 the full control effect; nearly all actives have a fitted effect of over 55% in size
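Reporter activity after DNA damage by 5-fluorouridine is monitored. Compound-treated cells incubate 16 hr at 37 °C, then ONE-Glo is added for 30 min before luminescence reading.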
SW480 rerep = induces DNA re-replication in SW480 colon adenocarcinoma cells | SW480 DNA re-replication, Hoechst DNA content imaging, 48 h | Potency, µM (top dose mostly 46.1 µM), without a hit: top-dose re-replication activation, hits mostly activators | hit rate 1.8% among 340,000 | AID 624297; further: % of control where 0% means no effect; nearly all actives have a fitted effect of over 55% in size
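Image-based DNA-content assay: after two days of treatment, nuclei were labelled with the DNA dye Hoechst and imaged, and hits were compounds raising the count of nuclei showing high fluorescence intensity.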
Active calls of the source: *; i = inactive; u = inconclusive; x = not tested or not shown; ! = a repeat was not active. The call rests on the fitted dose curve; in most records, active means well fitted curve in the direction sought with a large enough effect; inconclusive means small, poorly fitted or top-dose-only effect, or another doubt; inactive means no such curve, though single readings can be large; an effect the other way counts as inactive or inconclusive. Potency means the concentration at half of the fitted maximal effect.

SMILES	MCF10A rerep	KB-3-1 cytotox	KB-V1 MDR tox	ELG1 repair inh	SW480 rerep
OC(CNCc1ccncc1)c1ccccc1 (stereo not drawn)	-2%	i	i	-2%	-6%
O=C(Nc1ccc2ccccc2c1)c1cccc2ccccc12	15%	i	i	x	1%
CC1=CC(C)C(C[N+]2(C)CCCCC2)C(C)C1 (stereo not drawn)	2%	i	i	-4%	2%
CCOC(=O)c1ccc(NS(=O)(=O)c2c(C)n[nH]c2C)cc1	-2%	i	i	0%	14%
CCOC(=O)/C(=N/Nc1ccc(C)cc1)S(=O)(=O)c1ccc(Cl)cc1	u	i	16µM*	u	19%
O=C(OCC(=O)N1CCCCC1)c1cc(=O)[nH]c2ccccc12	-9%	i	i	u	-2%
Oc1ccccc1N=Nc1nc(-c2ccccc2)c(-c2ccccc2)[nH]1	u	i	0.92µM*	-7%	u
COc1cccc(CNC(=O)C2CCN(c3nn4c(=O)cc(C)nc4s3)CC2)c1	0%	i	i	7%	-5%
O=C(CCNC(=O)c1ccc(Br)cc1)NNC(=O)c1ccccc1O	u	i	i	4%	u
CCCOc1ccc(C2c3c(-c4ccccc4O)n[nH]c3C(=O)N2CCc2ccccc2)cc1OCC (stereo not drawn)	x	i	i	x	x
O=C(NCCc1ccccc1)C(=O)NCC1CCCN1S(=O)(=O)c1ccccc1 (stereo not drawn)	23µM*	u	12µM*	u	18µM*
NC(=O)C1(N2CCCCC2)CCN(S(=O)(=O)c2ccccc2)CC1	2%	i	i	x	-4%
COc1cccc(C2c3[nH]c4ccccc4c3C[C@H]3C(=O)N(C4CCN(Cc5ccccc5)CC4)CC(=O)N23)c1 (stereo partly drawn)	17%	u	u	u	u
COc1ccc(NS(=O)(=O)c2cc(NC(=O)/C=C/c3ccccc3OC)ccc2N2CCCCC2)cc1	14%	i	5.2µM*	1%	-4%
COC(=O)c1ccc(OC)cc1OCC(=O)N1CCN(c2ccc(F)cc2)CC1	8%	i	i	-9%	-3%
COc1ccc(NC(=O)Cn2nnc(-c3ccccc3NC(=O)c3cccs3)n2)cc1	15µM*	u	i	-28%	u
CC(C)=CC(=O)OCc1csc(CC(=O)Nc2ccccc2C)n1	-4%	i	i	5%	28%
O=C(Cc1ccc(S(=O)(=O)N2CCOCC2)s1)Nc1cc(C(F)(F)F)cc(C(F)(F)F)c1	21µM*	u	i	21µM*	u
O=C(N/N=C/c1ccc(F)cc1)c1cc(-c2ccco2)nc2ccccc12	13µM*	u	u	0%	u
Cc1ccc(C(=O)OCC(=O)N(Cc2ccccc2)C(C)C)cc1C	-2%	i	21µM*	8%	2%
S=C(NCCSCc1ccc(Cl)c(Cl)c1)Nc1ccccc1	26µM*	i	i	x	u
Cc1cccc(C)c1Cn1c(C)c(C(=O)NCc2ccc(C#N)cc2)sc1=O	x	u	18µM*	x	x
Cc1cc(C(=O)COc2ccc(-c3nnco3)cc2)c(C)n1Cc1ccccc1	15%	16µM*	2.9µM*	u	0%
Cc1ccc2c(c1)C(C)CC(C)(C)N2C(=O)NC1CCCCC1 (stereo not drawn)	0%	i	i	u	-3%
Clc1ccc2nc(C3CCN(Cc4nnnn4C4CCCCC4)CC3)[nH]c2c1	25%	i	i	u	17%
SMILES	MCF10A rerep	KB-3-1 cytotox	KB-V1 MDR tox	ELG1 repair inh	SW480 rerep
O=[N+]([O-])c1cc(C(F)(F)F)ccc1N1CCN(S(=O)(=O)c2ccc3c(c2)CCCC3)CC1	-2%	u	5.2µM*	-5%	-10%
COc1ccc(-c2csc3ncnc(N4CCN(c5cccc(C)c5C)CC4)c23)cc1	19%	i	u	u	-2%
OCc1ccc2c(c1)c(-c1ccc3c(c1)OCCO3)c(-c1ccccc1)n2-c1ccccc1	u	u	u	16µM*	5%
Cc1c(C(=O)NCc2ccc3c(c2)OCO3)sc(=O)n1Cc1cccc(F)c1	x	i	u	x	x
O=C(Nc1ccc(NC(=O)C2CC2)nc1)c1cnccn1	2%	i	i	4%	-29%
COc1ccc(CCNC(=O)c2ccc(CNc3nc(=S)[nH]c4ccccc34)cc2)cc1OC	11%	i	i	15µM*	-1%
COc1cc(NC(=O)CN2CCN(c3ccccc3O)CC2)c(C)cc1[N+](=O)[O-]	-4%	i	u	21µM*	x
O=S(=O)(Nc1nc2ccccc2[nH]1)c1ccc(Cl)cc1	0%	i	u	0%	-7%
CCCCCC(=O)Nc1ccccc1N1CCOCC1	-11%	i	i	-7%	-6%
COC(=O)Cc1c[nH]c2cccc(OCC(O)CN(Cc3ccc([N+](=O)[O-])cc3)C(C)(C)C)c12 (stereo not drawn)	8%	i	5.8µM*	u	8%
COc1ccc(S(=O)(=O)/N=C2\C=C(Nc3ccc(O)cc3)C(=O)c3ccccc32)cc1	4.6µM*	5.2µM*	16µM*	5.8µM*	16µM*
COC(=O)CCC(=O)COc1ccc(OC)cc1C#N	3%	i	i	u	-4%
OC(CNCc1ccc(-c2ccccc2)cc1)c1ccccc1 (stereo not drawn)	18µM*	u	u	-13%	18µM*
CN(C)S(=O)(=O)N1CCCC(C(=O)c2ccc(C(F)(F)F)cc2)C1 (stereo not drawn)	10%	i	23µM*	u	0%
CCCCN1CCc2c1nc1ccc(Br)cc1c2N	5%	i	21µM*	-13%	1%
CC(C)NC(=O)c1sc2nc(-c3cccs3)cc(-c3cccs3)c2c1N	3.7µM*	i	i	8%	u
Cc1cccc(NC(=O)CC23CC4CC(C2)CC(n2nnc(C)n2)(C4)C3)c1	18%	i	i	u	-2%
CC(=O)N1CCN(c2nc(-c3ccco3)c3c(c2C#N)CC(C)(C)SC3)CC1	u	i	i	u	12%
CC(=O)NC(CC(=O)NNC(=O)c1cc2ccccc2cc1O)c1ccccc1 (stereo not drawn)	-36%	u	i	7%	u
Cn1cccc1Cc1nnc(SCC(=O)N2CCN(c3ccccc3)CC2)n1-c1ccc(F)cc1	14%	i	12µM*	-3%	-6%
C[C@@H]1ON(C)[C@H]2C[C@H]3c4cc(N5CCOCC5)ccc4CCN3C(=O)[C@@H]12	5%	i	i	x	u
CN(c1ccc(C(=O)N2CCOCC2)cc1[N+](=O)[O-])C1CCCCC1	0%	i	23µM*	u	-6%
Cc1ccc(C)c(C(=O)NC2CC(C)(C)NC(C)(C)C2)c1	0%	i	i	1%	-5%
